# Bioassay records: PubChem, National Center for Advancing Translational Sciences (NCATS)
# SMN2 splice up: qHTS Assay for Enhancers of SMN2 Splice Variant Expression | HEK293 SMN2-luciferase splicing reporter, luminescence, 30-36 h | Potency, µM (highest dose often 46.1 µM), inactives show at the top dose activity change, positive = activation, actives largely listed as activators | actives 2.8% (n = 210,000) | AID 1458, 2008; further: % of control where 0% means no effect; nearly all actives have a fitted effect of over 55% in size
#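 HEK293 cells carry an SMN2 […]–luciferase reporter in which exon 7 inclusion puts luciferase in frame. Cells were plated 10-12 h before compound addition, then incubated 30-36 h at 37C. ONE-Glo luminescence was read; sodium butyrate at 4.5 mM final served as control.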
# ELG1 genotoxic: qHTS screen for small molecules that induce genotoxicity in human embryonic kidney (HEK293T) cells expressing luciferase-tagged ELG1 | Potency, µM (highest dose often 46 µM), for inactives: at the highest dose activity change, positive = activation, most hits filed as activators | actives 1.3% (n = 330,000) | HEK293T ELG1-luciferase reporter, luminescence, 16 h; further: % of control where 0% means no effect; nearly all actives have a fitted effect of over 60% in size
#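 ELG1-luciferase HEK293T cells, 2,000/well; compound pinned in; 16 hr, 37 °C, 5% CO2; ONE-Glo, 30 min RT; luminescence on CCD imager.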
# FLuc modulator: qHTS profiling assay for firefly luciferase inhibitor/activator using purifed enzyme and Km concentrations of substrates (counterscreen for miR-21 project); actives 6.9% (n = 360,000); Luciferin 4-monooxygenase (Photinus pyralis), P08659; purified FLuc, Km substrates, luminescence inhibition; Potency, µM (highest dose often 57.5 µM), without a hit: at the highest dose activity change, negative = inhibition, hits mostly inhibitors;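 further: plate controls were vehicle for no effect and reference inhibitor for full effect; nearly all actives have a fitted effect of over 55% in size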
# Target sequence (P08659 whole entry, looked up): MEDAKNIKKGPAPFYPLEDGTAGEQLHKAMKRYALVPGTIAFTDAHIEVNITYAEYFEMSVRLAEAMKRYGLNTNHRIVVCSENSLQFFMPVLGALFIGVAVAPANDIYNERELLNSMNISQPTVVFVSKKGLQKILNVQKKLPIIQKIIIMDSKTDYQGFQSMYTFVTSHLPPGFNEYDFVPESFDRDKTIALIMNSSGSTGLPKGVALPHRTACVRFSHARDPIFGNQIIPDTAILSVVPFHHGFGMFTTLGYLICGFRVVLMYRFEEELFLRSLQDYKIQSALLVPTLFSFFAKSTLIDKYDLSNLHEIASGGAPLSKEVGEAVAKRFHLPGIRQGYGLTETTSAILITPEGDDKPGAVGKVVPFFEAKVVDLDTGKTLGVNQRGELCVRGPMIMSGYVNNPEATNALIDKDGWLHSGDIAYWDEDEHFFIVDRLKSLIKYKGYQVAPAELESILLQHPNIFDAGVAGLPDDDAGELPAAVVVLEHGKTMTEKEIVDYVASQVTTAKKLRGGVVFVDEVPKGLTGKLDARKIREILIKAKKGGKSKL
#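 Purified P. pyralis luciferase, 10 nM final, with Km-level 10 uM D-luciferin and 10 uM ATP in 50 mM Tris acetate pH 7.5, 10 mM Mg acetate, 0.01% Tween-20, 0.05% BSA; 6-point qHTS titration about 60 µM downward; luminescence read.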
# NPC1 prom act: qHTS Assay for NPC1 Promoter Activators. Huh7 NPC1 promoter luciferase reporter, 24 h. Potency, µM (top dose mostly 9.22 µM), inactives show top-dose activation, actives largely listed as activators. actives 2.4% (n = 320,000). AID 485313, 2010; further: % of control where 0% means no effect; nearly all actives have a fitted effect of over 60% in size
#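 Quantitative HTS used a cell-based reporter: Huh7 cells stably bearing the NPC1 promoter upstream of luciferase were treated with compounds for 24 h, and promoter activation was read as luminescence.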
# KinaseGlo FLuc: Counterscreen for Luciferase (Kinase-Glo TM) Inhibition | Luciferin 4-monooxygenase (Photuris pensylvanica), Q27757 | Kinase-Glo luciferase, ATP luminescence, 8 min | Potency, µM (doses to about 38.3 µM), for the others: at the highest dose activity change, negative = inhibition, most hits filed as inhibitors | actives 0.28% (n = 200,000); further: on the % scale 0 is the no-effect control and ±100 the full control effect; nearly all actives have a fitted effect of over 60% in size
#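 Light output from Kinase-Glo luciferase with luciferin and 10 uM ATP in 50 mM imidazole pH 7.2, KCl, MgCl2, Tween 20, BSA; compound pin-delivered, 8-min ambient incubation, then luminescence read.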
# Rab9 promoter act: qHTS Assay for Rab9 Promoter Activators; actives 2.8% (n = 320,000); Huh7 Rab9 promoter-luciferase reporter, luminescence, 24 h; Potency, µM (doses to about 9.22 µM), inactives show top-dose activation, negative = inhibition, most hits filed as activators; further: % of control where 0% means no effect; nearly all actives have a fitted effect of over 60% in size
#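 Promoter activation is measured as luciferase luminescence in Huh7 cells stably transfected with a Rab9 promoter–luciferase construct, following 24 h compound exposure at 37 °C and 10 min reagent incubation at ambient temperature.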
# Active calls of the source: *; ? = inconclusive; / = no result given; [ ] = another dose, or the depositor's remark. Hits are enriched below; roughly 7.5% of the tested compounds scored in any of these assays. The call rests on the fitted dose curve; in most records, active means well fitted curve in the direction sought with a large enough effect; inconclusive means small, poorly fitted or top-dose-only effect, or another doubt; inactive means no such curve, though single readings can be large; an effect the other way counts as inactive or inconclusive. Potency means the concentration at half of the fitted maximal effect.
SMILES,SMN2 splice up,ELG1 genotoxic,FLuc modulator,NPC1 prom act,KinaseGlo FLuc,Rab9 promoter act
O=C(c1ccco1)n1nc(-c2ccccc2)nc1NCc1ccccc1Cl,-1.7%,/,2.4%,/,/,/
CCOc1ccc(C(=O)Nc2cc(-c3cn4cccnc4n3)ccc2C)cc1OCC,/,/,-16.0%,/,/,/
Nc1ccc(S(=O)(=O)O)cc1,1.8%,/,/,/,/,/
C/C(=N\NC(=O)c1cc(-c2ccc(C)s2)[nH]n1)c1ccco1,11.2µM*,14.1%,21.3µM*,23.0%,-7.4%,27.9%
Cc1ccc(SCc2nc3ccccc3[nH]2)cc1,?,12.1%,6.01µM*,2.24µM*,?,?
CCc1ccc(NCc2cc3ccc(OC)cc3n(CC(=O)Nc3cccc(Cl)c3C)c2=O)cc1,/,/,-0.2%,/,/,/
CCOC(=O)c1ccc(NC(=O)c2ccco2)cc1,/,?,10.7µM*,3.55µM*,/,2.24µM*
O=C(COc1ccc(F)cc1)c1c(O)cc(O)cc1O,/,?,8.49µM*,?,/,?
O=C(CSc1ccccn1)Nc1ccc(NC(=O)CSc2ccccn2)cc1,-1.5%,1.5%,-9.2%,-5.2%,-1.6%,0.1%
N#CCCn1c(SCC(=O)c2c[nH]c3ccccc23)nc2ccccc21,-21.3%,-0.1%,-1.5%,-1.6%,1.4%,9.7%
Cc1ccc(NC(=O)c2cccc(S(=O)(=O)N3CCN(c4ccccc4)CC3)c2)nc1,/,14.6µM*,2.4%,-5.9%,/,-15.5%
Cc1ccc2nc(/C(C#N)=N/O)[nH]c2c1,4.8%,-4.1%,13.5µM*,8.1%,-0.1%,-9.0%
COc1ccccc1OCCNc1ccc(S(=O)(=O)N2CCCC2)cn1,/,0.2%,-2.2%,0.4%,/,-0.3%
Cc1cc(NCCCn2ccnc2)n2nc(C)c(-c3ccc(Cl)cc3)c2n1,/,-0.7%,15.1µM*,5.3%,5.6%,0.5%
CC(=O)Nc1ccc2nc(NC(=O)c3cccnc3)sc2c1,/,10.5%,12µM*,?,-14.6%,?
C/C(=N/NC(=O)c1cc(C)[nH]n1)c1ccco1,/,?,21.3µM*,?,/,3.98µM*
CCCc1nnc(NC(=O)CCC(=O)NC2CCCC2)s1,/,3.5%,-0.1%,-6.6%,/,-2.1%
Nc1ccc2nn(-c3cc([N+](=O)[O-])ccc3O)nc2c1,/,-4.3%,-0.5%,11.3%,/,17.2%
Cc1ccc(-c2nnc(NC3CCCC3)s2)cc1,/,?,3.01µM*,0.631µM*,/,0.501µM*
Cc1ccc2nsnc2c1S(=O)(=O)N(Cc1ccco1)Cc1cc2cccc(C)c2[nH]c1=O,-5.8%,-6.0%,4.8%,-2.7%,-5.5%,0.8%
COc1nc(C)ccc1-c1noc(-c2cccnc2)n1,/,?,23.9µM*,?,/,?
O=C(Nc1nc2ccc(F)cc2s1)C1CCN(S(=O)(=O)c2cc([N+](=O)[O-])ccc2Cl)CC1,-2.0%[1.84 µM],-13.1%,10.7µM*,-21.3%,-0.2%,-19.5%
Cc1ccc(-n2cc(CN3CCN(C(=O)c4ncn[nH]4)CC3)c(-c3ccc(F)cc3)n2)cc1,/,-9.4%,9.53µM*,0.2%,/,-1.8%
O=C(NCCc1ccccc1)c1ccc2c(=O)[nH]c3c(C(=O)NCC4CCCO4)sc(=S)n3c2c1 (stereo not drawn),/,0.3%,?,3.0%,/,3.9%
CNS(=O)(=O)c1ccc(NC(=O)Nc2cccc(F)c2)cc1,/,1.4%,19µM*,12.0%,1.6%,?
SMILES,SMN2 splice up,ELG1 genotoxic,FLuc modulator,NPC1 prom act,KinaseGlo FLuc,Rab9 promoter act
COc1ccc(NC(=O)CSC2=Nc3ccccc3C3=NC(Cc4ccccc4)C(=O)N23)cc1Cl (stereo not drawn),/,/,0.8%,/,/,/
O=C1C2C(C(=O)N1/N=C/c1cccc([N+](=O)[O-])c1)C1C=CC2C12CC2 (stereo not drawn),16.3%,?,7.57µM*,?,-8.5%,?
CCNC(=S)NNC(=O)c1cc(-c2ccccc2C)nc2ccccc12,-8.6%,-5.9%,16.9µM*,-6.7%,-1.0%,-4.1%
COc1ccc2nc(NC(=O)CSc3nnnn3C)sc2c1,/,14.5%,?,2.82µM*,-4.5%,3.16µM*
O=C(c1ccc(COc2ccc(Cl)cc2)cc1)N1CCCCC1,11.9%,?,12µM*,?,-2.6%,?
CCC(CC)C(=O)Nc1nc2c(s1)CC(C)CC2 (stereo not drawn),/,/,-21.2%,/,/,/
Cc1ccc(C(=O)NCCc2c[nH]c3ccccc23)c(C)c1,/,9.0%,6.75µM*,1.58µM*,/,3.16µM*
COc1cccc(N=Nc2c(N)[nH]n3c(=O)cc(-c4ccccc4)nc23)c1,-86.2%,-7.7%,10.7µM*,-1.4%,4.0%,2.9%
COc1ccc(Nc2nc(N)c3ccccc3n2)c(OC)c1,/,?,7.57µM*,3.55µM*,/,4.47µM*
Fc1cccc(-c2cc3nc4c(c(NCc5ccco5)n3n2)CCCC4)c1,11.2µM*,17.0%,7.57µM*,?,-3.3%,?
O=c1[nH]c(N/N=C\c2ccc3c(c2)OCO3)nc2ccccc12,8.91µM*,?,3.79µM*,0.794µM*,-21.9%,0.562µM*
CCN(CC)C(=O)c1sc2c(c1C)c(=O)n(-c1ccccc1)c(=O)n2CC(=O)Nc1ccc(C)cc1C,/,/,-5.5%,/,/,/
CCOC(=O)c1ccc(NC(=O)N(CC)CC)cc1,11.2µM*,16.4µM*,19µM*,?,1.4%,2.51µM*
CC(=O)Nc1nnc(SCC(=O)Nc2nc(C)cs2)s1,/,4.6%,2.5%,3.1%,/,4.6%
COc1ccc(CNC(=O)c2cc3c(s2)CS(=O)C3)cc1 (stereo not drawn),-11.9%,5.5%,1.7%,1.1%,-3.8%,4.0%
COc1ccccc1-c1ccc(SCC(=O)NCCc2ccccc2)nn1,-4.6%,-1.8%,-11.5%,-3.1%,-1.6%,22.0%
Cc1ccc(C(=O)NCC(=O)OCc2nnc(-c3ccc([N+](=O)[O-])cc3)o2)s1,/,1.9%,-10.3%,-0.2%,/,3.0%
Cc1cccc(NC(=O)COc2coc(CN3CCN(c4ccccc4)CC3)cc2=O)c1C,/,-1.1%,4.1%,-7.3%,/,-22.7%
CSc1nnc(C2CCN(CC(=O)Nc3ccccc3N3CCOCC3)CC2)n1C(C)C,/,15.0%,8.6%,-1.9%,/,0.3%
Cn1c(-c2ccc[nH]c2=O)nc2cc(Cl)ccc21,-7.8%,2.5%,0.8%,-4.9%,-3.2%,3.6%
Cc1cc(Nc2ccc(Br)cc2)nc(C)n1,/,/,21.3µM*,/,/,/
CNc1nc(SC(C)C(=O)Nc2ccc(Cl)c(Cl)c2)nc(N2CCOCC2)n1 (stereo not drawn),-20.6%,-0.1%,0.5%,-1.7%,1.9%,0.7%
Cc1ccc2cc3c(N)c(C(=O)N4CC(=O)Nc5ccccc54)sc3nc2c1,2.4%,26.1%,-13.7%,-13.1%,-2.7%,-4.0%
